Screening results deposited in PubChem by several laboratories.
Sampled rows, rich in hits. Any-hit rate of the full collection: about 5.4%.
ALR H2O2 inh: blocks human ALR sulfhydryl oxidase activity. purified ALR, DTT oxidation, H2O2 HRP-luminol luminescence. P55789. inhibition, % (concentration not given with the values). 290,000 compounds, 3.8% hits;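 active = mean replicate inhibition above about 79%, with every replicate also reaching it, limit read from the data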
Target sequence (P55789 whole entry, looked up): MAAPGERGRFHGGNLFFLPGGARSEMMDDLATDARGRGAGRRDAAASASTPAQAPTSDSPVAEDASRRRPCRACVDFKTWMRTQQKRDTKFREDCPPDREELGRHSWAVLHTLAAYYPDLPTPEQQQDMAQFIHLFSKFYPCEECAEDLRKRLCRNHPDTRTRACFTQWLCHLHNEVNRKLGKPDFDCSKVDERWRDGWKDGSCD
A3G deaminase: inhibitors of human APOBEC3G DNA deaminase; Q9HC16; recombinant A3G, ssDNA deamination FAM/TAMRA fluorescence; inhibition, % at 20 µM; 330,000 compounds, 0.28% hits; AID 493012;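 active = inhibition of at least 40% at 20 µM, with no more than 30% in the related APOBEC3A deaminase screen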
rCAG binder: molecules binding r(CAG) RNA repeats | r(CAG) RNA repeat, TO-PRO-1 dye displacement fluorescence | inhibition, % at 3 µM | 370,000 compounds, 1.3% hits | AID 651821;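 active = inhibition above the plate cutoff, the mean of all test compounds on that plate plus 3 SD, cut at about 35% in these data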;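 also: higher means more dye released from RNA so lower well fluorescence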
aDG glyco up: alpha-DG glycosylation activation; activation, % at 10 µM; Pro5-aDG cells, alpha-DG glycosylation AlphaScreen (IIH6); 0% Pro5, 100% B10-LARGE cell signal; AID 624168; 360,000 compounds, 0.22% hits;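 active = activation of at least 8% versus controls, or a plate z-score of at least 8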;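 also: Pro5 are CHO cells carrying HIG-tagged alpha-DG that lacks glycosylation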
APOBEC3A inh: blocks human APOBEC3A ssDNA deamination | recombinant A3A, FAM/TAMRA ssDNA deamination fluorescence | inhibition, % at 20 µM | 330,000 compounds, 0.41% hits | AID 493011;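 active = at least 40% inhibition at 20 µM here, with at most 30% in a related deaminase screen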
PHOSPHO1 block: PHOSPHO1 (human) inhibition; Q8TCT1; recombinant PHOSPHO1, absorbance phosphatase assay; inhibition, % at 13.3 µM; 290,000 compounds, 1.1% hits; AID 1565; in the data active = inhibition above about 60%
Target sequence (Q8TCT1 whole entry, looked up): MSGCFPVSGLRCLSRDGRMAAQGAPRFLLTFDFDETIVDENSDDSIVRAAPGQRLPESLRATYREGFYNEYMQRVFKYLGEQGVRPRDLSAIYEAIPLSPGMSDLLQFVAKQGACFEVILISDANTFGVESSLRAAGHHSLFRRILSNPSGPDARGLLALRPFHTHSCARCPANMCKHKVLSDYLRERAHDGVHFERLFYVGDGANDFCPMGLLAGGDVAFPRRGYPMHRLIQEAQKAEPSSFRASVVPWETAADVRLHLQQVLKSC
Hits are given with their value; . = inactive; / = no result shown.

SMILES | ALR H2O2 inh | A3G deaminase | rCAG binder | aDG glyco up | APOBEC3A inh | PHOSPHO1 block
Cc1ccc(N(CC(=O)NCc2ccc3c(c2)OCO3)S(=O)(=O)c2c(C)noc2C)cc1 | 97.3 | . | . | . | . | .
O=c1c2sc3ccccc3c2[nH]c(=S)n1CCN1CCOCC1 | 96 | . | . | . | . | .
CCOc1ccccc1OCC(=O)Nc1ccc(S(=O)(=O)Nc2nc(C)cc(C)n2)cc1 | 94.7 | . | . | . | . | .
Cc1c(O)ccc(-c2[nH]ncc2-c2nc3ccccc3s2)c1O | 89 | . | . | . | . | .
O=C(OC12CCCN(C1)/C(=C/c1ccncc1)C2)c1ccc(Cl)cc1 (configuration not stated) | / | / | . | / | / | /
COCCn1c(-c2cccc([N+](=O)[O-])c2)nc2c1c(=O)[nH]c(=O)n2Cc1ccccc1 | 99 | . | . | . | . | .
Cc1ccccc1C(=O)N1CCN(C(=O)C(=O)c2cccc(C(F)(F)F)c2)CC1 | / | / | . | / | / | /
O=S(=O)(c1ccc(F)cc1)N1CCC(c2nc3ccccc3o2)CC1 | / | / | . | / | / | /
O=C(NN=Cc1ccccc1Cl)C(=O)Nc1cccc(C(F)(F)F)c1 | / | / | . | / | / | /
C=CCn1c(-c2cc(OC)c(OC)c(OC)c2)n[nH]c1=S | . | . | / | . | . | .
Cc1cccc2cc3c(N)c(C#N)sc3nc12 | . | . | . | . | . | 63.7
Cc1c(NC(=O)C2CCCN(S(=O)(=O)c3ccc(Cl)s3)C2)c(=O)n(-c2ccccc2)n1C (configuration not stated) | / | / | . | / | / | /
COCCn1c(-c2ccco2)csc1=Nc1cccnc1 | . | . | / | . | . | 97.9
Oc1ccc(-c2cn3ccccc3n2)cc1 | 99.0 | . | . | . | . | .
O=C(O)c1cc(N/N=C/c2cccc3ccccc23)ccc1Cl | / | . | . | . | . | .
Fc1cc(F)c(CSc2nnc(-c3cccnc3)n2Cc2ccccc2)cc1F | / | / | . | / | / | /
COc1ccc(-n2c(Cc3cccn3C)nnc2SCC(=O)Nc2cccc(C)c2C)cc1 | 89 | . | . | . | . | .
O=C(N[C@H](Cc1ccccc1)C(=O)NCC1CCCCC1)[C@H]1O[C@@H](n2ccc(=O)[nH]c2=O)[C@H](O)[C@@H]1O | / | / | . | / | / | /
COc1ccc(CCNC(=O)CSc2ccc3ccccc3c2)cc1OC | 99 | . | . | . | . | .
Cc1csc(=Nc2c(C)n(C)n(-c3ccccc3)c2=O)n1Cc1ccccc1 | 97 | . | . | . | . | .
CCC(Sc1nc2ccc(N)cc2s1)C(=O)Nc1nccs1 (configuration not stated) | 99 | . | . | . | . | .
O=C(CN(CCc1ccccc1)S(=O)(=O)c1ccc(Cl)s1)N1CCOCC1 | / | / | . | / | / | /
Cc1[nH]c2ccccc2c1NC(=O)CN1CCN(Cc2ccc3c(c2)OCO3)CC1 | / | / | / | / | / | 97
CC(C)c1ccc(/C=N/Nc2cc(N3CCOCC3)nc(N3CCOCC3)n2)cc1 | . | . | . | . | . | .
CCCCCCn1nc(C(=O)OCC(=O)c2c(N)n(C)c(=O)n(C)c2=O)c2ccccc2c1=O | . | . | . | . | . | 61
SMILES | ALR H2O2 inh | A3G deaminase | rCAG binder | aDG glyco up | APOBEC3A inh | PHOSPHO1 block
COc1ccc(-c2cc(-c3nnc4sc(Cc5cccs5)nn34)[nH]n2)cc1 | / | / | . | / | / | /
CCOC(=O)N1CCN(C(=O)CCn2c(=S)[nH]c3cc(OCC)c(OCC)cc3c2=O)CC1 | . | . | / | / | . | 66
COc1ccc(CCNC(=O)c2cc(-c3ccc(C)c(C)c3O)n[nH]2)cc1OC | . | . | . | . | . | .
S=c1[nH]nc(-c2cccs2)n1Cc1ccccc1 | / | . | . | . | . | .
O=C(OC12CCCN(C1)/C(=C/c1ccncc1)C2)C1CCCCC1 (configuration not stated) | / | / | . | / | / | /
CN(CC(=O)Nc1ccc(N2CCOCC2)cc1)C(=O)CSc1ccc(Br)cc1 | . | . | . | . | . | .
COc1ccc(CCNC(=O)CSc2nnc(-c3ccccc3)c3ccccc23)cc1OC | 96 | . | . | . | . | .
Cc1nn(C)cc1C(=O)/C=C/c1ccc([N+](=O)[O-])cc1 | 84 | . | . | . | . | .
Cc1ccccc1C(=O)N(C)[C@H]1C[C@H]2c3[nH]c4c(-c5ccc6c(c5)OCO6)cccc4c3CCN2C(=O)[C@H]1[C@H](C)O | / | / | . | / | / | /
CCOc1ccccc1N1CC(C(=O)Nc2ccccc2N2CCCC2)CC1=O (configuration not stated) | 88 | . | . | . | . | /
Cc1cc(N2CCN(c3nc4ccccc4s3)CC2)n2ncnc2n1 | . | . | . | 4.2 | . | .
Cc1ccc(NC(=O)CC2SC(=O)N(c3ccccc3)C2=O)cc1 (configuration not stated) | 98 | . | 37 | . | . | .
CCOC1=C2CN(S(=O)(=O)c3ccc(C)cc3)[C@@H](c3cccs3)C[C@H]2[C@H]2C(=O)N(c3ccccc3)C(=O)[C@H]2C1 | / | / | . | . | / | /
C=CCN1C(=O)[C@@H](CC(=O)NCCC(C)C)[C@]2(C(=O)OC)CCCCC=C12 | / | / | . | / | / | /
Cc1cnc(C(=O)Oc2c(C)ccc(C)c2C)cn1 | . | . | . | . | . | 141
CCCOc1ccc(-c2csc(N)n2)cc1[N+](=O)[O-] | 99 | . | . | . | . | .
COCc1[nH]nc2c1C(c1ccc(Br)cc1)N(Cc1ccccc1)C2=O (configuration not stated) | / | / | . | / | / | /
CC(C)(C)n1nnnc1C1c2ccccc2C(=O)N1CCc1c[nH]c2ccccc12 (configuration not stated) | / | / | . | . | / | /
Clc1cccc(Nc2ncnc3ccc(Br)cc23)c1 | . | . | . | . | . | 62.0
O=C(CSc1nc2ccc(NC(=O)c3ccccc3C(=O)O)cc2s1)Nc1ccc(F)c([N+](=O)[O-])c1 | / | . | . | . | . | .
CN1CCN(c2c(/C=N/O)c3ccccc3n2C)CC1 | 93 | . | . | . | . | .
Cc1ccc(N2CCN(S(=O)(=O)c3ccc4c(c3)NC(=O)C(C)C(=O)N4)CC2C)cc1 (configuration not stated) | 97 | . | . | . | . | .
Cc1cccc(C)c1NC(=O)CCCSc1nnc(-c2ccc(F)cc2)n1-c1ccccc1 | 95.8 | . | . | . | . | .
COc1cc(C(=S)N2CCCC2)ccc1O | 93.8 | . | . | . | . | .
CCCOc1ccc(C(C)=O)cc1CSc1nc(O)cc(=O)[nH]1 | 99 | . | . | . | . | .
O=C(NCCc1ccccc1)OCc1cn(Cc2cccc(F)c2F)nn1 | / | / | . | / | / | /
COc1ccc(S[C@]2(C(=O)N3CCN(C(C)=O)CC3)CC(=O)N(C(=O)Nc3ccc(C)c(Cl)c3)[C@@H]2c2ccc(OC)cc2)cc1 | / | / | . | / | / | /
CN=c1scc(C)n1/N=C/c1ccc2c(c1)OCO2 | 98 | . | . | . | . | .
CC(C)Cc1csc(NC(=O)c2ccc(Cl)cc2)c1C(=O)O | . | . | . | . | . | .
